# Screening data: PubChem BioAssay, Broad Institute
# Compounds with a hit are over-represented: about 6.8% of the library has one in this group of screens.
# C diff HTS: C. difficile growth inhibition. AID 1259249. Clostridium difficile clinical isolate growth, OD600, 24 h; hits give low values. hit rate 0.25% among 86,000. growth activity, negative = inhibition, % at 16 µg/mL (by protocol);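 active = mean growth activity at or below -80% and every replicate also at or below -80%; inconclusive = mean at or below -80% but some replicate above -80%; inactive = mean growth activity above -80%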;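 note: 0% = DMSO wells and -100% = levofloxacin 16 µg/mL wells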
# T cruzi growth-1: inhibitors of T. cruzi proliferation | T. cruzi beta-gal in NIH3T3, GalScreen luminescence, 90 h | inhibition, % at 8.34 µM | hit rate 5.9% among 77,000;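 active = mean inhibition above about 93%, with at least 55% of replicates each passing it, limit read from the data, passing the limit was not always enough; inconclusive = only one of those two conditions holds; inactive = neither condition holds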
# Pf Dd2 growth: blocks growth of Plasmodium falciparum Dd2 parasites | P. falciparum Dd2 growth, SYBR Green, 72 h; hits give low values | hit rate 2.3% among 94,000 | activity change, % at 10 µM | AID 1159554; in the data active = activity change below about -80%; inconclusive = no clear call, values can overlap the other calls
# T cruzi growth-2: inhibitors of T. cruzi proliferation; shares compounds with T cruzi growth-1; T. cruzi beta-gal in NIH3T3, GalScreen luminescence, 90 h; inhibition, % at 8.35 µM; hit rate 72% among 5,600;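 active = mean replicate inhibition above about 95% and at least 55% of replicates individually reaching it, limit read from the data; inconclusive = only one of the two criteria is met; inactive = neither criterion is met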
# T cruzi growth-3: inhibitors of T. cruzi proliferation. T. cruzi beta-gal in NIH3T3, GalScreen luminescence, 90 h. inhibition, % at 2.09 µM. shares compounds with T cruzi growth-1. hit rate 21% among 5,600;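 active = mean inhibition above about 95%, with at least 55% of replicates also reaching it, limit read from the data; inconclusive = meets just one of the two conditions; inactive = meets neither condition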;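 note: plate controls were neutral control median for no effect and positive control median for full effect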
# NIH3T3 tox: kills mouse NIH/3T3 fibroblasts; AID 651742; shares compounds with T cruzi growth-1; hit rate 14% among 5,600; NIH/3T3 viability, CellTiter-Glo ATP luminescence, 90 h; cytotoxicity (signal decrease), % at 8.35 µM;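 active = mean signal decrease across replicates above about 35% based on untreated-well scatter, with enough replicates individually passing, limit read from the data; inconclusive = no rule stated though some were filed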;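 note: 0% = median of neutral control wells and 100% = median of positive control wells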
# 3T3 cytotox 2: NIH/3T3 (mouse) viability loss | NIH/3T3 viability, CellTiter-Glo ATP luminescence, 90 h | shares compounds with T cruzi growth-1 | AID 651744 | hit rate 56% among 5,600 | inhibition, % at 24.9 µM;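 active = mean loss of cell viability signal at or above a set limit, and enough replicates individually reaching it; inconclusive = meets only the mean limit or only the replicate share; inactive = meets neither condition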;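 note: 0% = median of neutral control wells and 100% = median of positive control wells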
# An asterisk follows results filed as active; ? = inconclusive; / = no result given; ! = a repeat was not active.
SMILES,C diff HTS,T cruzi growth-1,Pf Dd2 growth,T cruzi growth-2,T cruzi growth-3,NIH3T3 tox,3T3 cytotox 2
CO[C@@H]1CN(C)C(=O)c2cc(NC(=O)c3nc4ccccc4s3)ccc2OC[C@H](C)N(Cc2ccncc2)C[C@@H]1C,0,99*,/,90,44,-15,61*
C[C@@H]1CN([C@H](C)CO)C(=O)c2cc(NC(=O)Nc3ccc(C(F)(F)F)cc3)ccc2O[C@H]1CN(C)Cc1ccc(-c2ccccc2)cc1,12,123*,-10,89,?,84*,102*
O=C(c1ccc2c(c1)OCO2)N1CC[C@@H]2[C@H](CO)Nc3ccc(C#Cc4ccccc4)cc3[C@@H]21,-1,76,-19,/,/,/,/
COc1cccc(C#Cc2ccc([C@@H]3[C@@H](CO)N(C(=O)C4CC4)[C@H]3C#N)cc2)c1,-8,92,-32,/,/,/,/
N#C[C@H]1[C@H](c2ccccc2C2=CCCCC2)[C@H](CO)N1S(=O)(=O)c1ccccc1,-1,/,0,/,/,/,/
C[C@H]1CN([C@@H](C)CO)C(=O)c2cc(C#Cc3ccccc3F)cnc2O[C@@H]1CN(C)C(=O)Cc1ccccc1,-19,59,-41,/,/,/,/
CCC(=O)N1[C@@H](CO)[C@H](c2ccc(C3=CCCC3)cc2)[C@@H]1CNC(=O)CN(C)C,1,-42,-2,/,/,/,/
O=C(C[C@H]1C[C@H]2c3cc(NC(=O)Nc4ccccc4F)ccc3O[C@H]2[C@@H](CO)O1)NCC1CC1,-3,42,3,/,/,/,/
C[C@@H]1CN([C@H](C)CO)C(=O)c2cc(NC(=O)Nc3ccc4c(c3)OCO4)ccc2O[C@H]1CN(C)Cc1ccc(Oc2ccccc2)cc1,0,-77,15,/,/,/,/
COc1ccc(-c2ccc3c(c2)[C@H]2[C@H](CCN2Cc2cncnc2)[C@H](CO)N3)cc1,-8,97,-46,/,/,/,/
COCC#Cc1ccc([C@@H]2[C@@H](CO)N3CCCCN(Cc4ccccc4F)C[C@H]23)cc1,0,81,-63,/,/,/,/
CCS(=O)(=O)Nc1ccc2c(c1)C(=O)N(C)C[C@@H](OC)[C@H](C)CN(Cc1ccccn1)[C@@H](C)CO2,/,99*,40,-25,-32,-6,4
OC[C@@H]1[C@@H](c2ccc(C#Cc3cccnc3)cc2)[C@H]2CN(Cc3ccccc3F)CCCCN12,3,104*,-73,107*,-1,33,102*
C[C@@H]1CN([C@@H](C)CO)C(=O)c2cc(NS(=O)(=O)c3ccc(Cl)cc3)ccc2O[C@@H](C)CCCCO[C@@H]1CN(C)C(=O)c1ccccc1,-4,49,-52,/,/,/,/
C[C@@H]1CN([C@H](C)CO)C(=O)c2cc(C#CC3(O)CCCC3)cnc2O[C@H]1CN(C)S(=O)(=O)c1ccccc1,-3,-25,4,/,/,/,/
C/C=C/c1cnc2c(c1)C(=O)N([C@@H](C)CO)C[C@H](C)[C@@H](CN(C)C(=O)Nc1ccc(OC)cc1)O2,-2,-11,-20,/,/,/,/
Cc1ccccc1S(=O)(=O)N1CC[C@@H]2[C@H]1c1cc(-c3ccc(F)cc3)ccc1N(C)[C@H]2CO,51,92,20,/,/,/,/
Cc1ccc(S(=O)(=O)N2CC[C@@H]3[C@@H](CO)Nc4ccc(-c5ccccc5F)cc4[C@@H]32)cc1,3,116*,-54,100*,103*,15,17
C[C@@H]1CCCCO[C@@H](CN(C)Cc2ccncc2)[C@@H](C)CN([C@@H](C)CO)C(=O)c2cc(NS(=O)(=O)c3cccs3)ccc2O1,4,28,-28,/,/,/,/
Cc1ccccc1S(=O)(=O)N1CC(=O)N2[C@@H](CO)[C@H](c3ccc(C#CCC4CCCC4)cc3)[C@@H]2C1,0,/,-19,/,/,/,/
O=C(C[C@H]1CC[C@H]2[C@@H](COC[C@@H](O)CN2C(=O)Nc2cc(Cl)cc(Cl)c2)O1)N1CCOCC1,-15,0,/,/,/,/,/
C[C@@H]1CN([C@@H](C)CO)C(=O)c2cc(C#CC3CCCCC3)cnc2O[C@H]1CN(C)S(C)(=O)=O,-8,78,-59,/,/,/,/
C[C@@H]1CN([C@@H](C)CO)C(=O)c2cc(C#Cc3cccnc3)cnc2O[C@H]1CN(C)C(=O)CC1CC1,1,46,-2,/,/,/,/
C[C@@H]1CN([C@@H](C)CO)C(=O)c2cc(NS(=O)(=O)c3cccs3)ccc2O[C@@H]1CN(C)Cc1ccncc1,-5,-116,-3,/,/,/,/
C[C@@H]1CN([C@@H](C)CO)S(=O)(=O)c2ccc(-c3ccncc3)cc2O[C@@H]1CN(C)Cc1ccccn1,-3,86,-5,/,/,/,/
SMILES,C diff HTS,T cruzi growth-1,Pf Dd2 growth,T cruzi growth-2,T cruzi growth-3,NIH3T3 tox,3T3 cytotox 2
COc1ccc(C#Cc2ccc([C@@H]3[C@H]4CN(C(=O)Nc5ccccc5)CCCCN4[C@H]3CO)cc2)cc1,-1,106*,-70,92,94,94*,106*
C[C@@H]1CN([C@H](C)CO)C(=O)c2cc(NC(=O)CCN3CCOCC3)ccc2O[C@@H]1CN(C)Cc1ccc(Cl)c(Cl)c1,0,-16,-1,/,/,/,/
C[C@H]1CCCCO[C@@H](CN(C)S(=O)(=O)c2cccs2)[C@@H](C)CN([C@@H](C)CO)C(=O)c2cc(NC(=O)Nc3ccc(F)cc3)ccc2O1,1,99*,-45,109*,59,18,27*
O=C(NCC[C@@H]1CC[C@H](NC(=O)C2CCC2)[C@@H](CO)O1)c1cnccn1,/,23,10,/,/,/,/
COc1ccccc1S(=O)(=O)N1CC[C@@H]2[C@@H](CO)N(C)c3ccc(-c4ccc(C#N)cc4)cc3[C@@H]21,-2,23,-19,/,/,/,/
CCCNC(=O)N1C[C@H](C)[C@@H](OC)CN(C)C(=O)c2cc(NC(=O)CC)ccc2OC[C@@H]1C,/,?,24,-17,-2,3,-5
C[C@H]1CN([C@@H](C)CO)C(=O)Cc2cc(NC(=O)C3CCCCC3)ccc2O[C@@H]1CN(C)C(=O)NC1CCCCC1,1,23,17,/,/,/,/
C[C@@H]1CN([C@H](C)CO)S(=O)(=O)c2ccc(C#CCN(C)C)cc2O[C@@H]1CN(C)CC1CC1,/,55,-50,/,/,/,/
COCC(=O)Nc1ccc2c(c1)[C@H]1C[C@H](CC(=O)NCc3cc(F)ccc3F)O[C@H](CO)[C@H]1O2,-2,-9,-14,/,/,/,/
C[C@H]1CN([C@@H](C)CO)C(=O)Cc2cc(NC(=O)Cc3cn(C)c4ccccc34)ccc2O[C@H]1CN(C)C(=O)Nc1cccc2ccccc12,-2,29,-33,/,/,/,/
O=C(C[C@H]1C[C@H]2c3cc(NC(=O)C4CCC4)ccc3O[C@H]2[C@H](CO)O1)NCCN1CCCCC1,/,14,7,/,/,/,/
Cc1noc(C)c1S(=O)(=O)Nc1ccc2c(c1)CC(=O)N([C@@H](C)CO)C[C@@H](C)[C@@H](CN(C)S(=O)(=O)c1cn(C)cn1)O2,-12,-5,7,/,/,/,/
CN(C)CC#Cc1ccc([C@@H]2[C@H](CO)N3CCCCN(C(=O)Nc4ccccc4F)C[C@@H]23)cc1,15,102*,-40,?,93,-8,39*
COc1ccc(NC(=O)N(C)C[C@H]2Oc3c(NC(=O)Nc4ccc(F)cc4)cccc3C(=O)N([C@H](C)CO)C[C@@H]2C)cc1,7,16,14,/,/,/,/
